The values below come from paper PMC4336329 (PLoS ONE, 2015).

Each structure is given as a SMILES string. Out of some 310,000 compounds screened, about 14,000 (4.5%) showed an effect of 50% or more. Effects have a minus sign here. The sample as a whole holds a higher share of strong results than the screen did.
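Also: peak tail current of the secondary pulse compared with the same well before compound.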

Chain of human ether-à-go-go-related gene (hERG) potassium channel (Q12809 whole entry, looked up): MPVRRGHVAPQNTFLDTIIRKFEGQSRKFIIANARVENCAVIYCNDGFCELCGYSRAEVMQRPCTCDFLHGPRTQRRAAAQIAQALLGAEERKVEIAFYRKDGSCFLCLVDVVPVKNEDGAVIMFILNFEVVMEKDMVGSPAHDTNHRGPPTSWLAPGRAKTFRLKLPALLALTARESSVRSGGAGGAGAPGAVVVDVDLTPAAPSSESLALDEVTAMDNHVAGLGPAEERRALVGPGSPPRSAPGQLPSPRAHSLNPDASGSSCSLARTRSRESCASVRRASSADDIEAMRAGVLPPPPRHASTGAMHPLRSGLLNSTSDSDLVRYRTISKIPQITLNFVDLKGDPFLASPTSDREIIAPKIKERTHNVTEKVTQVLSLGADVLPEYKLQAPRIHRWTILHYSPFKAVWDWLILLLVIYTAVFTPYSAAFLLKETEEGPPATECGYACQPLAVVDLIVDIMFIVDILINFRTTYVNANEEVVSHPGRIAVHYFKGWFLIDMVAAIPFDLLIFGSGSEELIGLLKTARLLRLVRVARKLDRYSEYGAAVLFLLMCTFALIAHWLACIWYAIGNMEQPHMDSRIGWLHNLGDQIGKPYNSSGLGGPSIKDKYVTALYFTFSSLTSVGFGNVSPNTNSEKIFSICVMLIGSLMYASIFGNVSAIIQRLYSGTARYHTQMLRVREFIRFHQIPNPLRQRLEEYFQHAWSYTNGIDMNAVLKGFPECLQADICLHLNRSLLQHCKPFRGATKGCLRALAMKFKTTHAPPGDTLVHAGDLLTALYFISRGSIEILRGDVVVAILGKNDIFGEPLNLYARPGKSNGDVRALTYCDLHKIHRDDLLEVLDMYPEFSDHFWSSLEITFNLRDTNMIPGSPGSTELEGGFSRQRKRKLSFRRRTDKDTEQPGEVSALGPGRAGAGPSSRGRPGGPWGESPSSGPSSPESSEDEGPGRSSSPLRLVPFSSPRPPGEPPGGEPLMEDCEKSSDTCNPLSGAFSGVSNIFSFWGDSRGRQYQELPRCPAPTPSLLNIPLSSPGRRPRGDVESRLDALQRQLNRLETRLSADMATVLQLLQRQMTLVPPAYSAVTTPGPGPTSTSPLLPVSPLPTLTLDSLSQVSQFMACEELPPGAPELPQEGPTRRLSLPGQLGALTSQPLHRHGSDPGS

This assay has as its target human ether-à-go-go-related gene (hERG) potassium channel (human, UniProt Q12809). The assay is described as follows: primary screen, population patch clamp on CHO cells stably expressing hERG; higher = less effect of the substance.
Consider `COc1ccc(N2CCN(Cc3nnc(-c4ccccc4)o3)CC2)cc1`, for which the “hERG current change (%, negative = inhibition) at 10uM” value was found to be -0.362%.
For the compound `CNC(=O)CSc1nnc(-c2ccco2)n1-c1cc(C)ccc1C`, the “hERG current change (%, negative = inhibition) at 10uM” value is -2.95%.
Consider `CN(/N=C/c1ccc(C(C)(C)C)cc1)C1=NCCN1`, for which the “hERG current change (%, negative = inhibition) at 10uM” value is reported as -71.6%.
Turning to `Cc1coc2c(C)c3oc(=O)c(CCC(=O)NCCCn4ccnc4)c(C)c3cc12`, the “hERG current change (%, negative = inhibition) at 10uM” value is on record as -44.4%.
`CCOc1ccccc1-c1noc(CCC(=O)Nc2cccnc2)n1`: the “hERG current change (%, negative = inhibition) at 10uM” value was 9.94%.
Take `N#C/C(=C/c1ccc2c(c1)OCO2)C(=O)Nc1ccc(O)cc1`: the “hERG current change (%, negative = inhibition) at 10uM” value was -0.516%.
Consider `CNC(=S)Nc1cc(Cl)ccc1Oc1ccccc1`, for which the “hERG current change (%, negative = inhibition) at 10uM” value is -6.86%.
On to `O=C(Nc1ccccc1N1CCCC1)c1ccccc1F`, for which the “hERG current change (%, negative = inhibition) at 10uM” value amounted to -3.26%.
Take `CCCN1CCN(CCCNC(=O)c2ccc3c(Cl)c4c(nc3c2)CCCC4)CC1`: the “hERG current change (%, negative = inhibition) at 10uM” value was -61.1%.
Turning to `Br.CCCCCCCCn1ccc(=N)cc1`, the “hERG current change (%, negative = inhibition) at 10uM” value turned out to be -27%.
`Cc1cc(-c2cccs2)c2c(N)c(C(=O)c3ccc4c(c3)OCO4)sc2n1`: the “hERG current change (%, negative = inhibition) at 10uM” value is reported as 5.2%.
Consider `Cc1cc(C(=O)Nc2c(C)nn(Cc3ccc(Cl)cc3)c2C)no1`, for which the “hERG current change (%, negative = inhibition) at 10uM” value was determined as -15.4%.
As to `CN(C)c1ccc(/C=N/NC(=O)CCC(=O)NCc2ccccc2)cc1`, the “hERG current change (%, negative = inhibition) at 10uM” value was 11.3%.
On to `O=C(NCCc1ccccc1)/C(=C\c1ccc([N+](=O)[O-])cc1)NC(=O)c1ccc(Br)cc1`, for which the “hERG current change (%, negative = inhibition) at 10uM” value is reported as -37.8%.
On to `O=C(c1ccccc1)c1ccccc1N/C=C/c1nnnn1-c1ccccc1`, for which the “hERG current change (%, negative = inhibition) at 10uM” value is 1.11%.
As to `Cc1ccccc1Nc1nnc(-c2ccc(C(=O)NCCO)cc2)c2ccccc12`, the “hERG current change (%, negative = inhibition) at 10uM” value was -65.9%.
With `COc1ccc(S(=O)(=O)N2CCN(C(=O)c3cc(-c4ccc(Br)cc4)n[nH]3)CC2)cc1OC`, the “hERG current change (%, negative = inhibition) at 10uM” value is given as -13.5%.
Regarding `CN1c2ccsc2/C(=N/NC(=O)c2c(F)cccc2F)CS1(=O)=O`, the “hERG current change (%, negative = inhibition) at 10uM” value is recorded as 4.31%.
As for `Cc1ccc(-c2csc(=S)n2CC(=O)OCC(=O)NC(C)C(C)C)cc1` (centres unmarked), the “hERG current change (%, negative = inhibition) at 10uM” value was 3.12%.
In the case of `Cc1c(C(C)O)nnn1-c1nonc1N` (centres unmarked), the “hERG current change (%, negative = inhibition) at 10uM” value was -2.42%.
In the case of `COc1cc(C(=O)Nc2ccc3c(c2)ncn3C(C)(C)C)cc(OC)c1OC`, the “hERG current change (%, negative = inhibition) at 10uM” value turned out to be 9.04%.
As for `COc1ccc(C(=O)NCC(=O)NCC(=O)OCC(=O)c2ccc(C)cc2)cc1`, the “hERG current change (%, negative = inhibition) at 10uM” value was found to be 4.23%.
Consider `O=C(CN1CCCC1)Nc1ccc(OCc2ccccc2)cc1`, for which the “hERG current change (%, negative = inhibition) at 10uM” value is listed as -54.1%.
On to `O=C(c1cc2ccccc2[nH]1)N(Cc1cccnc1)CC1CCCN(C2CCCCC2)C1` (centres unmarked), for which the “hERG current change (%, negative = inhibition) at 10uM” value is given as -73.7%.
On to `CC(C)(C)c1cc(NC(=O)CSc2nnc(N)s2)n(-c2ccccc2)n1`, for which the “hERG current change (%, negative = inhibition) at 10uM” value was -29.1%.
With `Cc1c(Cl)cccc1-c1ccc(CNCc2ccccn2)o1.Cl`, the “hERG current change (%, negative = inhibition) at 10uM” value was 8.15%.
With `Cc1ccc(NC(=O)C(C)OC(=O)/C=C/c2ccccc2)cc1` (centres unmarked), the “hERG current change (%, negative = inhibition) at 10uM” value is reported as 23%.
To `COc1cccc(CN2CCN(Cc3ccc(C)o3)CC2CCO)c1` (centres unmarked) belongs -21.2%.
`CCN(CCCNS(=O)(=O)c1cc(-c2cc(C)no2)ccc1C)Cc1ccccc1`: the “hERG current change (%, negative = inhibition) at 10uM” value was -61.3%.
Next, `CCCn1c(N)c(C(=O)CN(C)CC(=O)Nc2c(Cl)cccc2Cl)c(=O)[nH]c1=O`: -9.48%; `O=S(=O)(c1cccs1)N1CCN(Cc2ccccc2)CC1`: -14%; `COc1cc(C(C)=O)ccc1OCC(O)CN1CCN(S(=O)(=O)c2ccccc2)CC1` (centres unmarked): -11.5%.
Take `OCCC1CN(Cc2ccccn2)CCN1C1CCCC1` (centres unmarked): the “hERG current change (%, negative = inhibition) at 10uM” value is given as 9.91%.
Take `COc1ccc(C(=O)CSc2ccc3nnc(-c4cccnc4)n3n2)cc1`: the “hERG current change (%, negative = inhibition) at 10uM” value was -70.3%.
Take `COCc1cc(OC(=O)N(C)C)nc2c1c(C)nn2C`: the “hERG current change (%, negative = inhibition) at 10uM” value came out at -9.48%.
As for `CC(C)n1c(SCC(=O)N2CCN(C)CC2)nc2c1c(=O)n(C)c(=O)n2C`, the “hERG current change (%, negative = inhibition) at 10uM” value is 2.15%.
To `CC(=O)c1cccc(OCC(O)CN2CCN(C(=O)c3ccco3)CC2)c1` (centres unmarked) belongs -2.19%; to `CN=C1c2c(-c3ccccc3)c3cc(OC)ccc3n2CCN1C.Cl`, -62.6%.
Take `Cc1n[nH]c(=O)c2c(NC(=O)CSc3nc4ccccc4c(=O)n3CCCO)oc(C)c12`: the “hERG current change (%, negative = inhibition) at 10uM” value is reported as -21.2%.
In the case of `O=C1C2CCCN2C(=O)N1CCCCN1CCN(c2cccc(C(F)(F)F)c2)CC1` (centres unmarked), the “hERG current change (%, negative = inhibition) at 10uM” value is -60.9%.
Consider `Cl.c1cncc(CNCCc2c[nH]c3ccccc23)c1`, for which the “hERG current change (%, negative = inhibition) at 10uM” value came out at 4.01%.
Turning to `CCN(CC)c1ccc(NC(=O)CN2CCN(c3ccccc3F)CC2)cc1`, the “hERG current change (%, negative = inhibition) at 10uM” value is listed as -5.61%.
In the case of `Cl.O=C1CSC(c2ccc([N+](=O)[O-])cc2)N1CCN1CCCCC1` (centres unmarked), the “hERG current change (%, negative = inhibition) at 10uM” value was -94.9%.
Turning to `COc1ccc(-c2nc3c4ccccc4ccn3c2CN2CCCCC2)cc1OC.Cl`, the “hERG current change (%, negative = inhibition) at 10uM” value is listed as 0.736%.
To `CCCCNc1ccc(S(N)(=O)=O)cc1[N+](=O)[O-]` belongs -0.608%.
Turning to `Cc1ccc(NC(=O)C(=O)NCCN2CCN(S(C)(=O)=O)CC2)cc1`, the “hERG current change (%, negative = inhibition) at 10uM” value was found to be 19.6%.
In the case of `CC(C)COc1ccc(Br)cc1CNC(C)(C)C.Cl`, the “hERG current change (%, negative = inhibition) at 10uM” value is -41.8%.
For `O=C(c1ccc(-n2cccn2)cc1)N1CCN(c2ncccc2C(F)(F)F)CC1`, the “hERG current change (%, negative = inhibition) at 10uM” value is -60.4%.
Take `CN(C)c1nc(-c2ccccc2)nc(-c2ccc(Cl)cc2)c1C#N`: the “hERG current change (%, negative = inhibition) at 10uM” value worked out at 8.49%.
In the case of `COC(=O)c1ccc(C(=O)OC)c(NC(=O)C(C)(C)C)c1`, the “hERG current change (%, negative = inhibition) at 10uM” value is reported as 20.7%.
On to `COc1ccccc1C1CCN(Cc2ccc(Cl)cc2Cl)CC1`, for which the “hERG current change (%, negative = inhibition) at 10uM” value was 11.1%.
Next, `Cc1nn(C)c(C)c1S(=O)(=O)N(CC(=O)Nc1ccc2c(c1)OCO2)c1ccc(C(C)C)cc1`: 7.38%; `CCOc1cc(N2CCOCC2)c(OCC)cc1NC(=O)CSc1n[nH]c(N)n1`: 38.2%.
Regarding `Cc1ccc(-n2c(C)cc(C(=O)NS(=O)(=O)c3ccc(C)cc3)c2C)cc1`, the “hERG current change (%, negative = inhibition) at 10uM” value stood at -30.8%.
As to `Cc1cccc(CC(=O)N2CCC(N3CCC(C(=O)N4CCOCC4)CC3)CC2)c1`, the “hERG current change (%, negative = inhibition) at 10uM” value is listed as 0.701%.
As to `CCCCNC(C(=O)Nc1ccc([N+](=O)[O-])cc1Br)c1ccccc1` (centres unmarked), the “hERG current change (%, negative = inhibition) at 10uM” value was determined as 5.72%.
For `COc1ccc(C(=O)n2nc(-c3ccco3)nc2N)cc1`, the “hERG current change (%, negative = inhibition) at 10uM” value was -2.65%.
Next, `COc1cccc(N2CCN(C(=O)C3CCCN(S(=O)(=O)c4cnc[nH]4)C3)CC2)c1` (centres unmarked): 17.4%; `O=C(C1CC(=O)N(c2ccccc2)C1)N1CCN(c2ccccc2F)CC1` (centres unmarked): -13.4%.
Regarding `O=Cc1ccc(-n2nncc2-c2ccc([N+](=O)[O-])cc2)cc1`, the “hERG current change (%, negative = inhibition) at 10uM” value was -67.3%.
Next, `CN(C)S(=O)(=O)c1ccc(C(=O)OCC(=O)Nc2ccccc2OC(F)F)cc1`: -5.82%; `CCCCc1cc(=O)oc2cc(OCC(=O)NCC3CCC(C(=O)O)CC3)ccc12` (centres unmarked): 18%.
